Test results reported in PubChem BioAssay (Tox21).
Results filed as inconclusive are left out. Calls of active or inactive are those of the source. Unless noted, the call rests on the fitted dose curve; in most records, active means well fitted curve in the direction sought with a large enough effect in the repeat runs; inconclusive means weak or mixed curves; inactive means no such curve, though single readings can be large; an effect the other way counts as inactive or inconclusive. Where a SMILES comes first, the peptide text is derived from it.

Tests used:
[1] = qHTS assay to identify small molecule antagonists of the TGF-beta/Smad signaling pathway - cell viability counter screen (AID 1346824); further: nearly all actives have a fitted effect of over 50% in size
In short: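 SBE-bla HEK 293T cells, incubated overnight, then compound plus 0.25 ng/mL TGF-beta1 (stock added) for 5 hr at 37 C. Viability was read in the same wells by CellTiter-Glo luminescence after 30 min at room temperature.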

[2] = qHTS assay to identify small molecule agonists of the TGF-beta/Smad signaling pathway - cell viability counter screen (AID 1346829); further: top concentration of the series differs between compounds; nearly all actives have a fitted effect of over 45% in size
In short: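 Tox21 qHTS format: SBE-bla HEK 293T cells treated with DMSO-dissolved compounds for 5 hr; CellTiter-Glo luminescence after 30 min at room temperature.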

[3] = Human pregnane X receptor (PXR) small molecule agonists, qHTS cell viability counter screen (AID 1346977); further: nearly all actives have a fitted effect of over 50% in size
In short: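 PXR-Luc HepG2 cells in medium with 5% charcoal-stripped FBS were pre-incubated 5hr, then exposed to compounds for 24hr at 37C. Viability was read in the same wells by CellTiter-Fluor fluorescence, reagent added after 23hr with a 1hr incubation.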

[4] = Caspase-3/7 induction in HepG2 cells by small molecules, qHTS assay (AID 1346978); further: nearly all actives have a fitted effect of over 15% in size
In short: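 Wild-type HepG2 cells, 2,000/well, settled 5 hr at 37 C and 5% CO2, then compound-treated for 17 hr; caspase-3/7 activity read by luminescent Caspase-Glo 3/7 after 30 min at room temperature.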

[5] = Caspase-3/7 induction in CHO-K1 cells by small molecules, qHTS cell viability counter screen (AID 1346979); further: nearly all actives have a fitted effect of over 35% in size
In short: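 Wild-type CHO-K1 cells were seeded at 1,500 per well, rested 5hr at 37 C, then exposed to compounds in DMSO. After 16hr, CellTiter-Fluor reagent was added and fluorescence read 1hr later as the viability measure.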

[6] = Caspase-3/7 induction in CHO-K1 cells by small molecules, qHTS assay (AID 1346980); further: nearly all actives have a fitted effect of over 15% in size
In short: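 Wild-type CHO-K1 cells exposed to compounds for 17hr at 37 C, 5% CO2. Caspase-3/7 activity then measured by Caspase-Glo 3/7 luminescence after 30min at room temperature.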

[7] = Caspase-3/7 induction in HepG2 cells by small molecules, qHTS cell viability counter screen (AID 1346981); further: series mostly up to about 92 µM; nearly all actives have a fitted effect of over 30% in size
In short: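 Steps: seed 2,000 HepG2 cells per well; incubate 5 hr at 37 C; pin-add compounds in DMSO; incubate 16 hr; add CellTiter-Fluor; after 1 hr at 37 C and 5% CO2, read fluorescence.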

[8] = molecular target: Nuclear receptor subfamily 1 group I member 2 (Homo sapiens) (UniProt O75469); test: Human pregnane X receptor (PXR) small molecule agonists, qHTS assay (AID 1346982); further: nearly all actives have a fitted effect of over 35% in size; further: potency means the concentration at half of the fitted maximal effect
In short: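 Agonist mode qHTS: PXR-Luc HepG2 cells plated 5 hr before DMSO-dissolved compounds were pinned in, cultured 24 hr at 37 C, 5% CO2; ONE-Glo luminescence readout.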

[9] = molecular target: Cytochrome P450 2C19 (Homo sapiens) (UniProt P33261); test: Cytochrome P450 Family 2 Subfamily C Member 19 (CYP2C19) small molecule antagonists: luciferase reporter qHTS assay (AID 1671197); further: nearly all actives have a fitted effect of over 65% in size; further: potency means the concentration at half of the fitted maximal effect; on activity change, negative = inhibition: series mostly up to about 120 µM
In short: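 Relative luminescence units recorded 20 min after the detection reagent stopped a 1 h, 37C CYP2C19 reaction on proluciferin substrate, which was started by NADPH regeneration following 10 min room-temperature compound preincubation; ketoconazole positive control.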

[10] = molecular target: Cytochrome P450 2C9 (Homo sapiens) (UniProt P11712); test: Cytochrome P450 Family 2 Subfamily C Member 9 (CYP2C9) small molecule antagonists: luciferase reporter qHTS assay (AID 1671198); further: series mostly up to about 120 µM; nearly all actives have a fitted effect of over 50% in size
In short: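 P450-Glo proluciferin substrate with CYP2C9 enzyme; 10 min RT preincubation, then NADPH regeneration 1 h at 37C; luciferin detection reagent 20 min RT, luminescence in relative luminescence units.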

[11] = molecular target: Voltage-gated inwardly rectifying potassium channel KCNH2 (Homo sapiens) (UniProt Q12809); test: Human Ether-a-go-go-Related Gene (hERG) channel small molecule antagonists: fluorescence cell-based qHTS assay (AID 1671200); further: nearly all actives have a fitted effect of over 50% in size; further: potency means the concentration at half of the fitted maximal effect;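 on activity change, negative = inhibition: hERG-expressing U2OS cells given a thallium stimulus after FluxOR II dye loading; series mostly up to about 77 µM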
In short: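 U2OS cells expressing the channel were plated at 1000 cells/well, incubated overnight at 37 C, then loaded with FluxOR II thallium-sensitive dye for 1 h at room temperature in the dark, with a further 10 min at room temperature before stimulation.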

[12] = molecular target: Cytochrome P450 3A4 (Homo sapiens) (UniProt P08684); test: Cytochrome P450 Family 3 Subfamily A Member 4 (CYP3A4) small molecule antagonists: luciferase reporter qHTS assay (AID 1671201); further: nearly all actives have a fitted effect of over 50% in size; further: potency means the concentration at half of the fitted maximal effect; on activity change, negative = inhibition: series mostly up to about 120 µM
In short: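 P450-Glo CYP3A4 system with proluciferin substrate; compounds preincubated 10 min RT with enzyme-substrate mix, then NADPH regeneration added for 1 h RT. Detection reagent 20 min, luminescence read as relative luminescence units.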

[13] = molecular target: Thyrotropin-releasing hormone receptor (Homo sapiens) (UniProt P34981); test: qHTS assay to identify small molecule antagonists of the thyrotropin-releasing hormone receptor (TRHR) signaling pathway (AID 1346877; active means well fitted inhibition curve with a large enough effect in the repeat runs, not every such curve was filed as active; further: series mostly up to about 51 µM)
In short: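 Cells (TRHR-HEK293) are plated and kept 18 h at 37 °C/5% CO2. A calcium-sensitive dye is added for 2 h, compound follows for 5 min at room temperature, and TRH is then given at 1 nM final.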

[14] = molecular target: Thyrotropin-releasing hormone receptor (Homo sapiens) (UniProt P34981); test: qHTS assay to identify small molecule agonists of the thyrotropin-releasing hormone receptor (TRHR) signaling pathway (AID 1346891; calls by dose curve; further: series mostly up to about 58 µM)
In short: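 TRHR-expressing HEK293 cells were plated 18 h at 37 °C/5% CO2, loaded with calcium dye 2 h at 37 °C, then given compound in DMSO; fluorescence was read kinetically for 3 min at 1 s intervals.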

[15] = molecular target: Cytochrome P450 2D6 (Homo sapiens) (UniProt P10635); test: Cytochrome P450 Family 2 Subfamily D Member 6 (CYP2D6) small molecule antagonists: luciferase reporter qHTS assay (AID 1671196); further: nearly all actives have a fitted effect of over 50% in size; further: potency means the concentration at half of the fitted maximal effect; on activity change, negative = inhibition: series mostly up to about 120 µM
In short: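 P450-Glo format: CYP2D6 converts a proluciferin substrate to luciferin in an NADPH-driven reaction lasting 1 h at room temperature. Light output, proportional to CYP2D6 activity, reflects interference by test chemicals.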

[16] = molecular target: Nuclear receptor subfamily 1 group I member 2 (Homo sapiens) (UniProt O75469); test: Human pregnane X receptor (PXR) activation by small molecules, qHTS assay (AID 1346985); further: nearly all actives have a fitted effect of over 40% in size; further: potency means the concentration at half of the fitted maximal effect
In short: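 DPX-2 cells (HepG2 co-transfected with a PXR response element and a CYP3A4-promoter luciferase construct) were seeded at 2,000 per well, rested 5 hr at 37C, then exposed to DMSO-dissolved compounds for 24 hr. Activation was read as luciferase luminescence.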

[17] = molecular target: Cytochrome P450 1A2 (Homo sapiens) (UniProt P05177); test: Cytochrome P450 Family 1 Subfamily A Member 2 (CYP1A2) small molecule antagonists: luciferase reporter qHTS assay (AID 1671199); further: nearly all actives have a fitted effect of over 50% in size; further: potency means the concentration at half of the fitted maximal effect; on activity change, negative = inhibition: series mostly up to about 120 µM
In short: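 Inhibition of CYP1A2 conversion of proluciferin to luciferin, detected by luminescence. Reaction run 1 h at room temperature with NADPH regeneration after brief compound preincubation.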

[18] = molecular target: Nuclear receptor subfamily 1 group I member 2 (Homo sapiens) (UniProt O75469); test: CYP3A4 induction through human pregnane X receptor (PXR) by small molecules, qHTS assay (AID 1346984); further: nearly all actives have a fitted effect of over 40% in size; further: potency means the concentration at half of the fitted maximal effect
In short: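 Steps: seed DPX-2 cells, 5 hr at 37C; pin-transfer compounds; 24 hr at 37C; add Luciferin-IPA (3uM final), 3 hr at 37C; add One-Glo, 30 min RT; read luminescence.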
On the % scale 0 is the no-effect control and ±100 the full control effect.

Chain of Cytochrome P450 3A4 (Homo sapiens) (P08684 whole entry, looked up): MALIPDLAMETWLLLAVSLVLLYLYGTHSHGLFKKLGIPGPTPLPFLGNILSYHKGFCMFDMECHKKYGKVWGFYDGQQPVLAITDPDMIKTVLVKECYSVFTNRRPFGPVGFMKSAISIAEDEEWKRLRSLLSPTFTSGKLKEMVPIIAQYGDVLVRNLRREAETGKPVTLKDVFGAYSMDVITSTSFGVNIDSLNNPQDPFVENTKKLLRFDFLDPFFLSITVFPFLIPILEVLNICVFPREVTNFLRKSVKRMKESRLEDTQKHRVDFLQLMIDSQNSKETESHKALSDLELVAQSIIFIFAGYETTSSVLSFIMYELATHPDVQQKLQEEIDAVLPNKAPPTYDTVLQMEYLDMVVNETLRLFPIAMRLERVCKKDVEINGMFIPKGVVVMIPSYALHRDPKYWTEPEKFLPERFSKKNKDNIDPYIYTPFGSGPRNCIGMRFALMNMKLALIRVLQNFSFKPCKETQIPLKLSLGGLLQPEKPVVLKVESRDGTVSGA
Chain of Cytochrome P450 2C19 (Homo sapiens) (P33261 whole entry, looked up): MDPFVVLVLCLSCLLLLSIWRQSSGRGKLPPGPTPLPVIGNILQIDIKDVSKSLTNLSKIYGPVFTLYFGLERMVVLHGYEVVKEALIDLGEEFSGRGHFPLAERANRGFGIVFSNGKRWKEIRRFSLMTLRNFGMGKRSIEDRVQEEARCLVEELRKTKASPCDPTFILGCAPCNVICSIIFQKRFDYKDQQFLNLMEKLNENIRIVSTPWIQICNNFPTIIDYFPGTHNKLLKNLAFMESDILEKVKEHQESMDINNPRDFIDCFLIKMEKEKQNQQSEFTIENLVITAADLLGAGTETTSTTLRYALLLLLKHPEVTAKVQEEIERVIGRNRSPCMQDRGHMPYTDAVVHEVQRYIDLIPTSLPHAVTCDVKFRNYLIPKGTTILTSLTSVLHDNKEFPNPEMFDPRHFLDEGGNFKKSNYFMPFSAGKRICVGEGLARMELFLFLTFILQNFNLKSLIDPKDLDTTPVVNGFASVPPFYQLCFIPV
Chain of Thyrotropin-releasing hormone receptor (Homo sapiens) (P34981 whole entry, looked up): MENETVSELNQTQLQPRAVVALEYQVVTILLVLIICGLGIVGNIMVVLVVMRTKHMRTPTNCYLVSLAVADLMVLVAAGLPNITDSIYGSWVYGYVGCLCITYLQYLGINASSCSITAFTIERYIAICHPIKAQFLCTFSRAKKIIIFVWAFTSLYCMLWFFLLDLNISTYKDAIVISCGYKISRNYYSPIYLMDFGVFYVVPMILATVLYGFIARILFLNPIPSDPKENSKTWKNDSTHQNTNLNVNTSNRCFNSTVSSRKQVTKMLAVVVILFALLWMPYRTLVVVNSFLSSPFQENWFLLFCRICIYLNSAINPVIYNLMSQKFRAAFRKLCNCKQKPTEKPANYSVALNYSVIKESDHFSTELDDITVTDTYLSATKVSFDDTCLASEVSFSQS
Chain of Voltage-gated inwardly rectifying potassium channel KCNH2 (Homo sapiens) (Q12809 whole entry, looked up): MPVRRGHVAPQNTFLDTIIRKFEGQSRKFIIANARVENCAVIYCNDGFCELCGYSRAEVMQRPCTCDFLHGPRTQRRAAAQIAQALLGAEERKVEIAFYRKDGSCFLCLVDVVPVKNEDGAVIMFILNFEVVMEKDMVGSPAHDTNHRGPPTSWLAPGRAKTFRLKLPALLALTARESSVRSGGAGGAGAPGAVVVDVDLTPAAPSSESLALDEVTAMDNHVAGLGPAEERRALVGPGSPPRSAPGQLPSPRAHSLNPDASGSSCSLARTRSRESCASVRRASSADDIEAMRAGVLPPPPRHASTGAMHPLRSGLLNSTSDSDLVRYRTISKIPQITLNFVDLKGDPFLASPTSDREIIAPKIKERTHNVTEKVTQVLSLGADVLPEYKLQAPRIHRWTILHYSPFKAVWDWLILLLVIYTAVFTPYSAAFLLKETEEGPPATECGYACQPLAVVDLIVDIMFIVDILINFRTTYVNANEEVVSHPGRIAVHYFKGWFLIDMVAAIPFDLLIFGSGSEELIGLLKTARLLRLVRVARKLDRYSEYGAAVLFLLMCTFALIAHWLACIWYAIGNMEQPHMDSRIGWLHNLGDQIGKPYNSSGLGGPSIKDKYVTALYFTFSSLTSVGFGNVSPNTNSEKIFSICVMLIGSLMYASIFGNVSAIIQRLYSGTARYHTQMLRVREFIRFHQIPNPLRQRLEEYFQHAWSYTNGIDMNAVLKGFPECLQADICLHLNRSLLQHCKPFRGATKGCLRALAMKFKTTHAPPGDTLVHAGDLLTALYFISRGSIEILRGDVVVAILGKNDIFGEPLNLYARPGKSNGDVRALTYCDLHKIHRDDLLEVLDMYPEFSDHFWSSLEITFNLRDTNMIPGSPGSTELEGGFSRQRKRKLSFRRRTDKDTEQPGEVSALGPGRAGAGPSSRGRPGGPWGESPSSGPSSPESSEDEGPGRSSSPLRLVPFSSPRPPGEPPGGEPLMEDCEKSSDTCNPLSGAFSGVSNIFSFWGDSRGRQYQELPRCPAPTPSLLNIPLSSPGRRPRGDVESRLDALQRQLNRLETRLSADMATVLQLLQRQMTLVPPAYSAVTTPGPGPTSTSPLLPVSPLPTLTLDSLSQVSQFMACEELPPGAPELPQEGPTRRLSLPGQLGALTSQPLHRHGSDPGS
Chain of Cytochrome P450 2C9 (Homo sapiens) (P11712 whole entry, looked up): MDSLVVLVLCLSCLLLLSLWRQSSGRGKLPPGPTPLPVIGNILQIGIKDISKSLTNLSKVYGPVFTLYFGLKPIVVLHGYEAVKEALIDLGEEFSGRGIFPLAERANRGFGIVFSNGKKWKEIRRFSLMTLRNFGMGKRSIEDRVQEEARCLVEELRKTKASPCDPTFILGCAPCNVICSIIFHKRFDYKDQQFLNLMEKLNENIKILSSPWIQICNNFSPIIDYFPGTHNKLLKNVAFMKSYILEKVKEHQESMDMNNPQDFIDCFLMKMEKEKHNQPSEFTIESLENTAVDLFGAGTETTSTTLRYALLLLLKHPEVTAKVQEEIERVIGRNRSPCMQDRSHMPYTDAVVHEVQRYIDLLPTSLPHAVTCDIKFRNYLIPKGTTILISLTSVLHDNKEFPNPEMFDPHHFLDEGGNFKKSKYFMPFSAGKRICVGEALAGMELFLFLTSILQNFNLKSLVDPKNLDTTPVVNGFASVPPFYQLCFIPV
Chain of Cytochrome P450 2D6 (Homo sapiens) (P10635 whole entry, looked up): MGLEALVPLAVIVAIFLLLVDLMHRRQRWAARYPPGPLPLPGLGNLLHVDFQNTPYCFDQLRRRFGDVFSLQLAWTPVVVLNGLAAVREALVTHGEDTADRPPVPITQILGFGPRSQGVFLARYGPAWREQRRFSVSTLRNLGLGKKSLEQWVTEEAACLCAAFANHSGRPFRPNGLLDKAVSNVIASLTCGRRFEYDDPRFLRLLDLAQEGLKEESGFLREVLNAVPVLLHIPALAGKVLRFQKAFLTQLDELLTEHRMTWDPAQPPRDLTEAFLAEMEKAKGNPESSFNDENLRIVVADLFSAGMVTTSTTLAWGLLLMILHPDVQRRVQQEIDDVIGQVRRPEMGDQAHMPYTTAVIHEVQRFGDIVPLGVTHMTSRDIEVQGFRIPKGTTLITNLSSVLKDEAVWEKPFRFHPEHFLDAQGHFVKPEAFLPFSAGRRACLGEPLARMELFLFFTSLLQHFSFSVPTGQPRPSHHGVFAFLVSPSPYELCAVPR
Chain of Cytochrome P450 1A2 (Homo sapiens) (P05177 whole entry, looked up): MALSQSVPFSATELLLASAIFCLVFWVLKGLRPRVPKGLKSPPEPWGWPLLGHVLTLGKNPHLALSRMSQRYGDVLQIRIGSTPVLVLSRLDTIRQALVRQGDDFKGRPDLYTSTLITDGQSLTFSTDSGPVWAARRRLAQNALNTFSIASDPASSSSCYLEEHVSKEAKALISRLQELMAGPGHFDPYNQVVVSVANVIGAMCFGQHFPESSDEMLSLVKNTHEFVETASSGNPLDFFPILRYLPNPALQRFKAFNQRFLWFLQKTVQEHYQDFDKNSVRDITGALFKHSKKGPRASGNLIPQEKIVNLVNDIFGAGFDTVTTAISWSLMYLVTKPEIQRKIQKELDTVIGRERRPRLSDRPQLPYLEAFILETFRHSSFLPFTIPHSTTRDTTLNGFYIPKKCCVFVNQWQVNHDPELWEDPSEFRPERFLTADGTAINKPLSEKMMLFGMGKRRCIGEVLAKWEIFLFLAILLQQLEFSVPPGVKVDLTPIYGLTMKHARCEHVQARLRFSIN
Chain of Nuclear receptor subfamily 1 group I member 2 (Homo sapiens) (O75469 whole entry, looked up): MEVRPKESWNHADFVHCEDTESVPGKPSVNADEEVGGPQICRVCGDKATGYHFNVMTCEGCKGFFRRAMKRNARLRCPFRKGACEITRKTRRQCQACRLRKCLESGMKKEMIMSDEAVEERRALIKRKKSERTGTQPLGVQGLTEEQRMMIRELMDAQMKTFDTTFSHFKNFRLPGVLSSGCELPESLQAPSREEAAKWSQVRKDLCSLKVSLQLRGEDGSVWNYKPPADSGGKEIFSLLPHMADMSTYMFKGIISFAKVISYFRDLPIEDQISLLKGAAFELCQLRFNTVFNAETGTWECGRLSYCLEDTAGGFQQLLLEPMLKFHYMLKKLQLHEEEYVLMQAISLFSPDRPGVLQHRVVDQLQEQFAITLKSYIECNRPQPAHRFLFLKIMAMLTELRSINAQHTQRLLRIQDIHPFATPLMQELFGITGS

O=Cc1ccccc1Cl
inactive: outcome [1] | outcome [2] | outcome [3] | outcome [4] | Potency [5] | outcome [6] | outcome [7] | Potency [8] | Potency [9] | Potency [10] | Potency [11] | Potency [12]

O=C(Cl)c1ccccc1[N+](=O)[O-]
active: Potency [9] 72.7 µM
inactive: outcome [1] | outcome [2] | outcome [13] | outcome [14] | outcome [3] | outcome [4] | Potency [5] | outcome [6] | outcome [7] | Potency [8] | Potency [10] | Potency [11] | Potency [12]

CC(O)COC(C)(C)C (centres undefined)
inactive: outcome [1] | outcome [2] | outcome [13] | outcome [14] | outcome [3] | outcome [4] | Potency [5] | outcome [6] | outcome [7] | Potency [8] | Potency [11]

CC1CC(=O)CC(C)(C)C1 (centres undefined)
inactive: outcome [1] | outcome [2] | outcome [3] | outcome [4] | Potency [5] | outcome [6] | Potency [8] | Potency [15] | Potency [9] | Potency [10] | Potency [11] | Potency [12]

CCOC(CN1CCN(CC(C)C(=O)c2ccccc2)CC1)c1ccccc1 (centres undefined)
inactive: viability change, negative = cytotoxic [1] -0.107% [at 15.8 µM] | activity change, negative = cytotoxicity [2] -11.2% [at 15.8 µM] | activity, negative = inhibition [13] -3.1% [at 10.5 µM] | activation [14] 0.148% [at 11.8 µM] | activity change, negative = cytotoxicity [3] -0.628% [at 19 µM] | caspase activation [4] 0.292% [at 19 µM] | activity change, negative = cytotoxicity [5] 0.23% [at 19 µM] | caspase-3/7 activation [6] 0.336% [at 19 µM] | activity change, negative = inhibition [12] 51.9% [at 23.6 µM]
active: Potency [8] 14.6 µM | Potency [16] 10 µM | Potency [15] 0.213 µM | Potency [11] 10.4 µM

CCCCCCCCCOC(=O)CCCCC(=O)OCCCCCCC
inactive: outcome [1] | outcome [2] | outcome [14] | outcome [3] | outcome [4] | Potency [5] | outcome [6] | outcome [7] | Potency [8] | Potency [9] | Potency [10] | Potency [11] | Potency [12]

CC(=O)N[C@@H](CO)C(=O)N[C@@H](CC(=O)O)C(=O)N[C@@H](CCCCN)C(=O)N1CCC[C@H]1C(=O)O (Ac-SDKP-OH)
inactive: outcome [1] | outcome [2] | outcome [13] | outcome [3] | outcome [4] | Potency [5] | outcome [6] | outcome [7] | Potency [8] | Potency [15] | Potency [9] | Potency [17] | Potency [11] | Potency [12]

CCCCCC/C=C/C(=O)OC
inactive: outcome [1] | outcome [2] | outcome [3] | outcome [4] | Potency [5] | outcome [6] | outcome [7] | Potency [8] | Potency [15] | Potency [9] | Potency [10] | Potency [17]

C=CCN1C[C@H](C(=O)N(CCCN(C)C)C(=O)NCC)C[C@@H]2c3cccc4[nH]cc(c34)C[C@H]21
inactive: outcome [1] | outcome [2] | outcome [13] | outcome [14] | outcome [4] | outcome [6] | Potency [9] | Potency [10] | Potency [17]
active: Potency [8] 29.8 µM | Potency [18] 12.6 µM | Potency [16] 15.8 µM | Potency [15] 2.45 µM | Potency [12] 0.977 µM

CC(C)C1OCCN1CCOC(=O)NCCCCCCNC(=O)OCCN1CCOC1C(C)C (centres undefined)
inactive: outcome [1] | outcome [13] | outcome [14] | outcome [3] | Potency [5] | outcome [6] | outcome [7] | Potency [10] | Potency [17]
active: Potency [8] 34.4 µM | Potency [15] 63.3 µM | Potency [9] 35.6 µM | Potency [12] 10 µM

CC(C)NC(=O)c1ccc(C=O)cc1
inactive: outcome [1] | outcome [2] | outcome [13] | outcome [14] | outcome [3] | outcome [4] | Potency [5] | outcome [6] | outcome [7] | Potency [8] | Potency [9] | Potency [10] | Potency [11] | Potency [12]
active: Potency [17] 34.7 µM

COc1cc(/C=C/C(N)=O)cc(OC)c1OC
inactive: outcome [1] | outcome [2] | outcome [13] | outcome [14] | outcome [3] | outcome [4] | Potency [5] | outcome [6] | outcome [7] | Potency [8] | Potency [9] | Potency [10] | Potency [11] | Potency [12]
active: Potency [17] 21.9 µM

C=C(C)[C@@H]1CC=C(C)C(=O)C1
inactive: outcome [1] | outcome [2] | outcome [3] | outcome [4] | Potency [5] | outcome [6] | outcome [7] | Potency [8] | Potency [9] | Potency [10] | Potency [12]

Nc1nc(-c2ccccc2)c(Br)c(=O)[nH]1
inactive: outcome [1] | outcome [2] | outcome [3] | Potency [5] | outcome [6] | outcome [7] | Potency [8] | Potency [18] | Potency [16] | Potency [15] | Potency [9] | Potency [10] | Potency [17] | Potency [11] | Potency [12]
